The record followed here is PubChem BioAssay.

Where “and” joins values, the source holds several entries; their conditions need not be identical. Identical values can stand only once. Calls of active or inactive are those of the source. Unless noted, no rule for the calls is given here.

A word on the viability: it is a read-out of living cells in per cent, often relative to untreated cells. For orientation: inhibition means the relative decrease from the control value, in per cent.

Assay [1] can be described thus: hESC survival regulators, cell-based (AID 493140).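 Also: cells exposed to compounds for four days before counting.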 Particulars: human embryonic stem cell survival screen; stronger effect = higher value.
The nature of assay [2]: sensitizers of A549 cells to miR-34 induction, primary screen, imaging, A549 dox-inducible miR-34, nuclei and caspase counts (AID 1347080;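 active = compounds whose cell count with miR-34 switched on is under 0.7 times the count with it off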). Particulars: A549 miR-34 inducible, Hoechst nuclei count, 48 h.
A short description of assay [3]: inhibitors of Cryptococcus chitosan production, flow cytometry, Cibacron Brilliant Red staining (AID 1347148).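 Also: compound exposure lasted three days at 37 degrees C.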 Conditions: Cryptococcus neoformans chitosan, stronger effect = lower value; at 10 µM unless noted. (A flow cytometer gives signals particle by particle.)
Assay [4] is described as follows: circadian clock period modulators, cell-based, LOPAC library, luminescence reporter (AID 2774).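 Also: values are relative to mean of DMSO wells on each plate.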 Conditions: circadian reporter cells, at 7 µM, actives lie on both sides.
The nature of assay [5]: liver-stage malaria parasite growth inhibition, primary screen, cell-based, HepG2, luciferase luminescence, HepG2 viability (AID 624349; in the data active = parasite load remaining mostly below about 12%, no sharp cut-off; inactive = mostly above about 10%;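 also: 100% = mean of DMSO negative control wells on the same plate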). Particulars: P. berghei liver stage in HepG2, luciferase luminescence, concentration not given here; parasite load remaining: stronger effect = lower value; viability: measured here: HepG2 viability without parasites.
The subject of assay [6] is Hepatitis C virus NS3 helicase. As to the kind of experiment: HCV NS3 helicase inhibitors, primary screen, biochemical, fluorescence polarization, LOPAC1280 library (AID 687035; in the data active = inhibition above about 37%). Conditions: Purified HCV NS3 helicase, Cy5-dT15 ssDNA binding fluorescence polarization; stronger effect = higher value; concentration not given here. (In general: In fluorescence polarisation assays a small probe gives low polarisation when free and higher when bound to something large.)

A short description of assay [7]: Cy5 fluorescence quenching or enhancement artefacts, artefact control for HCV NS3 helicase inhibitor project, biochemical, LOPAC1280 (AID 687037). Conditions: Cy5-DNA-NS3h complex fluorescence interference counterscreen. A general note: Counterscreens check selectivity or assay interference.
The nature of assay [8]: phospholipid biosynthesis inhibitors in animal cells, primary screen, cell-based, LOPAC library, screen 4 (AID 1347384). Particulars: phospholipid biosynthesis inhibition screen, at 10 µM.
Assay [9] is described as follows: survival rescue of mitochondrial mutant cells in low glucose, primary screen, MELAS cybrids, Rieske KO mouse fibroblasts, CellTiter-Glo (AID 1508586;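 active = mean z-score across replicates of 1.96 or higher in either the MELAS or the Rieske mutant cell line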;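 also: z relative to plate mean and SD of compound and empty wells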).
A short description of assay [10]: viability rescue of complex I mutant cybrids, primary screen, cell-based, galactose medium, ATP luminescence (AID 1645843;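 active = z-score of at least 1.8 in each of two replicates, scored against plate mean and spread of sample wells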;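 also: positive z means more ATP and so rescue of galactose-driven cybrid death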). Conditions: complex I mutant cybrid cells, 72 h, stronger effect = higher value.
Where [11] appears, read: stronger effect = lower value, cell number ratio, induced over uninduced.
Where [12] appears, read: measured here: relative caspase fold change +Dox/-Dox.
The mark [13] stands for this setting: measured here: total cells with miR-34 induction, stronger effect = lower value.
[14] abbreviates: measured here: total cells without miR-34 induction.
Where [15] appears, read: MELAS cybrid survival, CellTiter-Glo 48 h, stronger effect = higher value.
The mark [16] stands for this setting: Rieske KO mouse fibroblast survival, CellTiter-Glo 72 h.

`CCCCC/C=C\C/C=C\CCCCCCCC(=O)O`: in [1], the survival is 55.7 (inactive). The fold change was 0.973 (inactive) and 1.02 (inactive) in assay [2] (setting [11]); 1.17 and 0.947 in assay [2] (setting [12]). The cell count in assay [2] (setting [13]) is 6220 and 5980; in assay [2] (setting [14]), 6400 and 5840. The fold fluorescence in assay [3] was 4.86 (inactive).
With `CC(=O)N[C@@H](CSC/C=C(\C)CC/C=C(\C)CCC=C(C)C)C(=O)O`, in assay [1], the survival is 97.2 (inactive). In addition, the fold change in assay [2] (setting [11]) was 0.899 (inactive) and 1.06 (inactive); in [2] (setting [12]), 1.4 and 1.04. Also, the cell count in assay [2] (setting [13]) is 5730 and 5900; in assay [2] (setting [14]), 6380 and 5570. The fold fluorescence in assay [3] is 5 [at 136 µM] (inactive).
As to `COc1ccc(C(=O)NCc2cccnc2)cc1C(=O)NCc1cccnc1`, the period change in assay [4] was -0.05 h (inactive). The survival in [1] was 25.1 (inactive). Further, the parasite load remaining in [5] was 27.2% (inactive) and 91.5% (inactive) and 35% (inactive). Moreover, the viability in assay [5] is 71% and 87.7% and 69.5%. In [6], the inhibition is -2% (inactive). In addition, the fluorescence ratio (interference) in assay [7] was 1 (inactive). Besides, the fold change is 0.938 (inactive) and 0.931 (inactive) and 0.857 (inactive) in assay [2] (setting [11]); 1.32 and 2 and 1.31 in assay [2] (setting [12]). Besides, the cell count was 10400 and 9270 in assay [2] (setting [13]); 11100 and 9960 and 10800 in [2] (setting [14]). Also, the compound was classed as inactive in assay [8]. For the same compound, the z-score is 0.681 (inactive) and 0.373 (inactive) in [9] (setting [15]); 0.414 and 0.0826 in assay [9] (setting [16]); 0.09 (inactive) and 0.34 (inactive) in assay [10].
As to `CC/C=C\C/C=C\C/C=C\CCCCCCCCCC(=O)O`, in assay [1], the survival was 95.1 (inactive). In addition, the fold change was 1.09 (inactive) and 1.03 (inactive) in [2] (setting [11]); 1.26 and 1.06 in assay [2] (setting [12]). The cell count was 5750 and 5880 in [2] (setting [13]); 5250 and 5730 in assay [2] (setting [14]). The fold fluorescence in [3] was 4.88 (inactive).
Take `NC(N)=NCc1cccc(I)c1`: the period change in assay [4] was 0.01 h (inactive). Moreover, the survival in assay [1] is 4 (inactive). Also, the parasite load remaining in assay [5] was 28.4% (inactive) and 43.8% (inactive). Besides, the viability in assay [5] is 121% and 78.9%. The inhibition in assay [6] was -5% (inactive). For the same compound, the fluorescence ratio (interference) in assay [7] is 0.9 (inactive). Moreover, the fold change in assay [2] (setting [11]) was 1.1 (inactive) and 0.739 (inactive); in assay [2] (setting [12]), 0.666 and 1.95. For the same compound, the cell count in assay [2] (setting [13]) was 8720 and 5880; in assay [2] (setting [14]), 7960. The compound was called inactive in assay [8]. Besides, the z-score in [9] (setting [15]) is -0.124 (inactive); in assay [9] (setting [16]), -0.101; in assay [10], -0.305 (inactive).
In the case of `CCCCCCCCCCCCC/C=C/[C@@H](O)[C@@H](N)CO`, the survival in assay [1] is 98.4 (inactive) and 83.2 (inactive). Besides, the fold change in assay [2] (setting [11]) is 0.985 (inactive) and 0.945 (inactive); in assay [2] (setting [12]), 1.13 and 1.49. The cell count in [2] (setting [13]) is 6200 and 6060; in assay [2] (setting [14]), 6290 and 6410. The fold fluorescence in [3] is 8.01 (inactive).
For `CCOC(=O)C(CCc1ccccc1)NC1CCc2ccccc2N(CC(=O)O)C1=O` (centres undefined), the fold change in assay [2] (setting [11]) is 0.901 (inactive) and 0.923 (inactive) and 1.08 (inactive); in assay [2] (setting [12]), 1.61 and 0.619 and 0.514. In addition, the cell count in [2] (setting [13]) was 9200 and 8490 and 8200; in [2] (setting [14]), 10200 and 9200 and 7620. Also, the z-score in assay [9] (setting [15]) is 0.349 (inactive) and -0.387 (inactive); in [9] (setting [16]) it was -0.629 and -0.0664; in [10], 0.855 (inactive) and 0.665 (inactive).
